Our source for the cell viability values is the supplement of paper PMC10981050.

The term cell viability denotes a read-out of living cells in per cent, often relative to untreated cells.

Counter-ions that a name gives are not always drawn.

The test concerns OCI-AML2. Description: cell viability relative to vehicle control; higher = less cytotoxic. To be noted: 10 µM; SRSF2 genotype: wt/wt. Summed up:
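After removal of identity-inconsistent compounds, the Selleck bioactive, kinase and epigenetic probe libraries were screened on CRISPR-edited mutant clones and isogenic wild-type clones of four leukaemia lines. Plates were 384-well, each well holding 2000 cells in 50 µL medium and receiving a single 10 µM acoustically dispensed dose. CellTiter-Glo luminescence was read 48 h later, after the supernatant was taken off. Genedata Screener was used to express viability as percent of the on-plate vehicle control.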
Take `O=C(Nc1cccc(Cl)c1)Nc1ncc(CCNc2ncnc3ccsc23)s1` [SNS-314 Mesylate]: the cell viability is 30.8%.

`O=C(c1cn(Cc2cncn2Cc2ccc(Br)cc2)cc1-c1cccc2ccccc12)N1CCOCC1`: the cell viability was determined as 32.2%. On to `COc1cc(N2CCN(C)CC2)ccc1Nc1nccc(-c2cn(C)c3cnccc23)n1`, for which the cell viability turned out to be 11.4%. As to `O=c1c(-c2ccc(O)cc2)coc2cc(O[C@@H]3O[C@H](CO)[C@@H](O)[C@H](O)[C@H]3O)ccc12` [Daidzin], the cell viability worked out at 98.4%. The value for `COc1nc(C)cnc1NS(=O)(=O)c1cccnc1-c1ccc(-c2nnco2)cc1` [Zibotentan (ZD4054)] was 105%. As for `Nc1ccc(-c2cccc(C(=O)Nc3cnc4nc(N5CCOCC5)oc4c3)n2)cn1`, the cell viability was found to be 93.7%. Consider `C[C@@H]1CC[C@@]2(OC1)O[C@H]1C[C@H]3[C@@H]4CC=C5C[C@@H](O[C@@H]6O[C@H](CO)[C@@H](O)[C@H](O)[C@H]6O)CC[C@]5(C)[C@H]4CC[C@]3(C)[C@H]1[C@@H]2C` [Trillin], for which the cell viability is 98.5%. For `CCCC(C)NC(=O)c1ccc(Cl)c(Cl)c1` (stereo unspecified), the cell viability worked out at 96.8%. On to `C[C@@H]1C/C=C/C=C/C=C/C=C/[C@H](O[C@@H]2O[C@H](C)[C@@H](O)[C@H](N)[C@@H]2O)C[C@@H]2O[C@](O)(C[C@@H](O)C[C@H]3O[C@@H]3/C=C/C(=O)O1)C[C@H](O)[C@H]2C(=O)O` [Natamycin], for which the cell viability came out at 110%.

Consider `CN1CCN(c2ccc(Nc3ncc4cc(C#N)c(=O)n(C5CCCC5)c4n3)cc2)CC1`, for which the cell viability was found to be 29.1%. Regarding `COc1ccc(-c2oc3c(CC=C(C)C)c(O[C@@H]4O[C@H](CO)[C@@H](O)[C@H](O)[C@H]4O)cc(O)c3c(=O)c2O[C@@H]2O[C@@H](C)[C@H](O)[C@@H](O)[C@H]2O[C@@H]2O[C@@H](C)[C@H](O)[C@@H](O)[C@H]2O)cc1` [Epmedin C], the cell viability was 107%.
